Data taken from PubChem BioAssay (NCATS).
Records with an inconclusive call do not appear. Activity calls are given as the source filed them. Calls follow the shape of the dose curve; as a rule, active = well fitted inhibition curve with a large enough effect; inconclusive = small, poorly fitted or top-dose-only effect; inactive = flat fitted curve, though single readings scatter.

Tests used:
Assay in all cases: qHTS profiling for inhibitors of Plasmodium falciparum proliferation (AID 504749); also: nearly all actives have a fitted effect of over 60% in size
AA1029 = conditions: P. falciparum in erythrocytes, SYBR Green DNA, 72 h; series mostly up to 28.7 µM
In short: (§1)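 In a 72 h erythrocytic culture (37 C, humidified, 5% CO2) at 2.5% hematocrit and 0.3% starting parasitemia, compounds were tested; SYBR Green I in detergent lysis buffer stained parasite DNA overnight.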

C2A = conditions: P. falciparum in erythrocytes, SYBR Green DNA, 72 h; series mostly up to 28.7 µM
In short: as §1

CP215 = conditions: P. falciparum in erythrocytes, SYBR Green DNA, 72 h; series mostly up to 28.7 µM
In short: as §1

CP217 = conditions: P. falciparum in erythrocytes, SYBR Green DNA, 72 h; series mostly up to 28.7 µM
In short: as §1

CP250 = conditions: P. falciparum in erythrocytes, SYBR Green DNA, 72 h; series mostly up to 12.8 µM
In short: as §1

CP252 = conditions: P. falciparum in erythrocytes, SYBR Green DNA, 72 h; series mostly up to 12.8 µM
In short: as §1

CP269 = conditions: P. falciparum in erythrocytes, SYBR Green DNA, 72 h; series mostly up to 28.7 µM
In short: as §1

CP291 = conditions: P. falciparum in erythrocytes, SYBR Green DNA, 72 h; series mostly up to 28.7 µM
In short: as §1

CP297 = conditions: P. falciparum in erythrocytes, SYBR Green DNA, 72 h; series mostly up to 28.7 µM
In short: as §1

CP315 = conditions: P. falciparum in erythrocytes, SYBR Green DNA, 72 h; series mostly up to 28.7 µM
In short: as §1

CP325 = conditions: P. falciparum in erythrocytes, SYBR Green DNA, 72 h; series mostly up to 28.7 µM
In short: as §1

CP329 = conditions: P. falciparum in erythrocytes, SYBR Green DNA, 72 h; series mostly up to 28.7 µM
In short: as §1

DIV14 = conditions: P. falciparum in erythrocytes, SYBR Green DNA, 72 h; series mostly up to 28.7 µM
In short: as §1

DIV17 = conditions: P. falciparum in erythrocytes, SYBR Green DNA, 72 h; series mostly up to 28.7 µM
In short: as §1

JCK = conditions: P. falciparum in erythrocytes, SYBR Green DNA, 72 h; series mostly up to 28.7 µM
In short: as §1

N140 = conditions: P. falciparum in erythrocytes, SYBR Green DNA, 72 h; series mostly up to 28.7 µM
In short: as §1

P93_24 = conditions: P. falciparum in erythrocytes, SYBR Green DNA, 72 h; series mostly up to 28.7 µM
In short: as §1

PAD = conditions: P. falciparum in erythrocytes, SYBR Green DNA, 72 h; series mostly up to 28.7 µM
In short: as §1

SC27B = conditions: P. falciparum in erythrocytes, SYBR Green DNA, 72 h; series mostly up to 28.7 µM
In short: as §1

TAB165 = conditions: P. falciparum in erythrocytes, SYBR Green DNA, 72 h; series mostly up to 28.7 µM
In short: as §1

Measured: Potency

CC(C)(O)C1C2OC(=O)C1[C@]1(O)C[C@H]3O[C@]34C(=O)O[C@H]2[C@]14C (stereo not given in full) (tested in a mixture with another compound)
inactive: all assays above

CCCC[N+]1(C)C2CC(OC(=O)C(CO)c3ccccc3)CC1C1OC12 (stereo not given)
inactive: all assays above

Oc1ccc2c3c1O[C@H]1[C@@H](O)CC[C@@]4(O)C(C2)N(CC2CCC2)CCC314 (stereo not given in full)
inactive: all assays above

CNC(C)[C@@H](O)c1ccc(O)cc1 (stereo not given in full)
inactive: all assays above
